Assay outcomes from PubChem.
Most compounds without a hit are left out; they make up all but 2.1% or so of the library.
ClpP mod: qHTS Assay for Activators of ClpP | ATP-dependent Clp protease proteolytic subunit (Bacillus subtilis (strain 168)), P80244 | purified B. subtilis ClpP, FRET peptide cleavage, 20 min | Potency, µM (titrated, usually from 57.5 µM), for the others: top-dose activity change, negative = active | 1.9% of 340,000 active | AID 651965, 2013; active = well fitted falling curve with a large enough effect; inconclusive = small, poorly fitted or top-dose-only effect; inactive = no such curve, though single readings can be large or run the other way; also: potency is read from the fitted curve at half-maximal effect; the source files actives as falling curves though it sought activators and does not explain the sign; nearly all actives have a fitted effect of over 65% in size
Target sequence (P80244 whole entry, looked up): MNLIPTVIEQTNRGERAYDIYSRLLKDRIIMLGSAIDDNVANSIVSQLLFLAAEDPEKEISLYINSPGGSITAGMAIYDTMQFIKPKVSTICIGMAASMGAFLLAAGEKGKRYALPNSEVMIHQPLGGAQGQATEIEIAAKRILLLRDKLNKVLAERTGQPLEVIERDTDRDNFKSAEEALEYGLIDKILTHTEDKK
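Buffer: 100 mM Tris/HCl pH8, 100 mM KCl, 0.05% low protease BSA, 2.5% glycerol, 0.01% Tween-20. ClpP 10 microg/mL final; 20 min RT; delta FRET normalized to ADEP and DMSO controls.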
Mito fusion yeast: blocks mitochondrial division or promotes mitochondrial fusion | S. cerevisiae fusion-defective mutant growth rescue, CellTiterGlo 48 h | Potency, µM (doses to about 46.1 µM), without a hit: at the highest dose growth rescue (activation), usual class: activators | 0.23% of 320,000 active | AID 485298; also: potency is read from the fitted curve at half-maximal effect; % of control where 0% means no effect; nearly all actives have a fitted effect of over 45% in size
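Yeast fusion mutant, YPEG (non-fermentable carbon), compound, 48 h at 37C non-permissive; CellTiterGlo added, 10 min RT, luminescence read. Rescued growth = division inhibition.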
p53 reactivator: re-activators of mutant p53 | H1299 p53-A138V BP100-luciferase reporter, luminescence, 24 h | Potency, µM (highest dose often 92.2 µM), inactives show at the top dose activity change, positive = activation, most hits filed as activators | 0.063% of 320,000 active | AID 504706; also: potency is read from the fitted curve at half-maximal effect; % of control where 0% means no effect; nearly all actives have a fitted effect of over 45% in size
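H1299 (p53-null), stable ts p53-A138V + BP100-Luc; 1000 cells/well, Opti-MEM/10% FBS; cpd 4 pt, 1:5; 24 h, 37 deg C, 5% CO2; detection reagent 10 min RT; luminescence.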
Giardia killer: kills Giardia lamblia; Giardia lamblia trophozoite viability; activity change, % at 7.66 µM, hits read low; 0.15% of 340,000 active; in the data active = activity change below about -80%; inconclusive = between about -30% and that limit;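 also: parasites exposed to compound for two days anaerobically before the ATP read; % is scaled to controls: 0 for no effect and ±100 for the full control effect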
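Trophozoite viability was measured as ATP-dependent luminescence, read 15-30 min after reagent addition. Before that, parasites at 100 cells/well were exposed to compounds for 48 h, anaerobically, at 37 deg C.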
uPA surface inh: cell surface uPA generation inhibition. cell surface uPA generation assay, qHTS. Potency, µM (highest dose often 38.3 µM), inactives show top-dose activity change, negative = inhibition, hits mostly inhibitors. 0.31% of 330,000 active. AID 540303; active = well fitted inhibition curve with a large enough effect; inconclusive = small, poorly fitted or top-dose-only effect; inactive = no such curve, though single readings can be large or run the other way; tested in mouse RAW 264.7 cells; also: potency is read from the fitted curve at half-maximal effect; % is scaled to controls: 0 for no effect and ±100 for the full control effect; nearly all actives have a fitted effect of over 55% in size
B2AR arrestin: agonists driving beta-arrestin recruitment to human beta2-adrenergic receptor; 0.02% of 330,000 active; P07550; Potency, µM (titrated, usually from 46.1 µM), without a hit: at the highest dose activation, most hits filed as activators; beta-arrestin recruitment to beta2AR, cell-based reporter;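 also: potency is read from the fitted curve at half-maximal effect; 0% = DMSO controls and full agonism = EC100 isoproterenol or metaproterenol; nearly all actives have a fitted effect of over 65% in size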
Active calls of the source: *; ? = inconclusive; / = not tested or not shown. Unless noted, calls follow the shape of the dose curve; as a rule, active = well fitted curve in the direction sought with a large enough effect; inconclusive = small, poorly fitted or top-dose-only effect, or another doubt; inactive = no such curve, though single readings can be large; an effect the other way counts as inactive or inconclusive.

SMILES	ClpP mod	Mito fusion yeast	p53 reactivator	Giardia killer	uPA surface inh	B2AR arrestin
CC(=O)C1=C(C)NC(SCC(=O)Nc2nccs2)=C(C#N)C1c1ccccc1Cl (centres undefined)	28µM*	4%	-4%	-18	-13%	0%
O=C(Nc1ccc(N2CCN(Cc3ccccc3F)CC2)cc1)c1ccc([N+](=O)[O-])o1	-1%	-4%	-10%	-96*	-4%	3%
O=C(c1ccccc1F)N(Cc1cccnc1)Cc1cc2cc3c(cc2[nH]c1=O)OCCO3	/	-7%	4%	-2	-3%	0%
COC(=O)c1[nH]c2cc(OC)c(OC)cc2c1NC(=O)Oc1ccccc1	32µM*	0%	-4%	4	7%	0%
c1ccc(-c2nc3c(ccc4ccccc43)[nH]2)nc1	28µM*	11%	?	-13	-6%	0%
CCCn1c(=O)[nH]c(=O)c2c1nc(-c1ccc3c(c1)OCCO3)n2CCN1CCOCC1	32µM*	-4%	-26%	14	0%	0%
CC(=O)Nc1ccc(Nc2ncnc3c2c(-c2ccccc2)cn3-c2ccccc2)cc1	-12%	/	/	/	/	/
CCOc1ccc(C(=O)NCc2ccco2)cc1	-1%	-2%	9%	32	/	0%
COCCOC(=O)C1=C(C)NC(C)=C(C(=O)OC/C=C/c2ccccc2)C1c1cccc([N+](=O)[O-])c1 (centres undefined)	/	5.8µM*	/	/	/	/
COc1ccc(-c2cc(C(=O)N3CCCCCC3)c3ccccc3n2)cc1	6.3µM*	30%	2%	3	?	0%
O=C(Cn1c(=O)n(Cc2nc(-c3ccccc3)no2)c(=O)c2cc3c(cc21)OCO3)Nc1ccc(Cl)cc1	13µM*	/	/	/	/	/
COc1cccc(NC(=O)Cn2c(=O)n(Cc3ccco3)c(=O)c3cc(OC)c(OC)cc32)c1	28µM*	/	/	/	/	/
NC(CCc1ccccc1)c1csc(NC(=O)Nc2cccc(C(F)(F)F)c2)n1 (centres undefined)	-2%	/	/	/	/	/
Cc1cccc(-c2nc(CN3CCCC(C(=O)NCc4ccc(Cl)cc4)C3)c(C)o2)c1 (centres undefined)	0%	/	/	/	/	/
O=C(N/N=C/c1ccc([N+](=O)[O-])o1)c1ccc2c(c1)OCO2	0%	-8%	-4%	-91*	4.5µM*	0%
CCOC(=O)N/N=C/c1ccc(OCCSc2ccc(Cl)cc2)c(OCC)c1	1%	35µM*	-3%	-8	-1%	0%
O=C(COc1ccccc1)NCC(c1ccco1)N1CCN(c2ccccc2F)CC1 (centres undefined)	1.8µM*	14%	-6%	-15	?	0%
O=C(NCCCN1CCCC1=O)c1cccc(S(=O)(=O)N2CCN(c3ccccc3)CC2)c1	16µM*	0%	14%	18	1%	-1%
COC(=O)c1ccc(COC(=O)Cc2n[nH]c(=O)c3ccccc23)cc1	-8%	-1%	0%	7	-11%	0%
COc1cccc(CNC(=O)CCCN2C(=O)CSc3c2c(C)nn3-c2ccccc2)c1	0%	/	/	/	/	/
O=C(Nc1ccc2nc(SCC(=O)N3CCCC3)sc2c1)c1cccc(F)c1	6%	/	/	/	/	/
N#Cc1c(NC(=S)NC(=O)c2ccccc2)sc2c1CCN(CCc1ccccc1)C2	/	3%	14%	/	/	-1%
O=C(NCc1ccc(F)cc1)c1ccccc1OCc1ccccc1	-2%	18µM*	-1%	2	-2%	0%
CN(CC(=O)Nc1cccc(F)c1)C(=O)C1CCN(C(=O)c2ccc(Cl)cc2)CC1	-1%	0%	?	17	12%	0%
NC(N)=NC(N)=Nc1ccc2ccccc2c1	0%	32µM*	-4%	8	-5%	-1%
Cc1ccc(Nc2c(-c3ccco3)nc3ccccn23)cc1	25µM*	13%	?	-7	-1%	0%
CSc1nc2nc3c(cn2n1)C(=O)CC(c1ccccc1)C3 (centres undefined)	1%	-4%	-4%	-7	9%	0%
O=C(O)C(=O)/C(=C\c1ccccc1)c1ccc2ccccc2n1	?	4%	?	?	3%	0%
COc1cc(NC(=O)C(CCSC)NS(=O)(=O)c2ccc3c(c2)oc(=O)n3C)cc(OC)c1 (centres undefined)	-1%	/	/	/	/	/
Fc1cc(F)c2ncc3c(-c4ccccc4)nn(-c4cccc(Cl)c4)c3c2c1	-1%	/	/	/	/	/
